ALDH1A1 block: blocks purified human ALDH1A1 activity. P00352. Purified ALDH1A1, NADH fluorescence, propionaldehyde substrate. Potency, µM (titrated, usually from 75.3 µM), without a hit: top-dose activity, negative = inhibition, actives largely listed as inhibitors. hit rate 7.3% among 220,000. AID 1030; active = well fitted inhibition curve with a large enough effect, not every such curve was filed as active; inconclusive = small, poorly fitted or top-dose-only effect, or another doubt; inactive = no such curve, though single readings can be large or run the other way;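 also: plate controls were no enzyme wells and a reference inhibitor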
Target sequence (P00352 whole entry, looked up): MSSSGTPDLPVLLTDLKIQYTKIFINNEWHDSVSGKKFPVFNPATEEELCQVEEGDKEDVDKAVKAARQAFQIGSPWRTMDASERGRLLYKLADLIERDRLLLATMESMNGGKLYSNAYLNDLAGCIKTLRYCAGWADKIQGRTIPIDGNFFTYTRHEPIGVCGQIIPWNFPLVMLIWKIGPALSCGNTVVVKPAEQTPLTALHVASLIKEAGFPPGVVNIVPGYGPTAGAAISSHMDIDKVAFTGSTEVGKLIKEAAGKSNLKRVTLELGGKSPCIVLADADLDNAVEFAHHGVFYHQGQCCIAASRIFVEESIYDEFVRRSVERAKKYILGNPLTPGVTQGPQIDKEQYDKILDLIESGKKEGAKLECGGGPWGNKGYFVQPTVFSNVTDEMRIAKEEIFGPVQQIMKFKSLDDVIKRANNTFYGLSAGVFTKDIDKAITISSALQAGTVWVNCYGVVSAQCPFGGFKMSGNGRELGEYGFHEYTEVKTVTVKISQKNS
Tau FP inhib: blocks human tau fibril formation measured by polarization; P10636; K18 P301L tau heparin fibrillization, Alexa594 FP, 6 h; Potency, µM (highest dose often 57.7 µM), for the others: at the highest dose activity, negative = inhibition, actives largely listed as inhibitors; hit rate 0.39% among 280,000; AID 1468; also: nearly all actives have a fitted effect of over 55% in size
Target sequence (P10636 561-689 P618L limits assumed): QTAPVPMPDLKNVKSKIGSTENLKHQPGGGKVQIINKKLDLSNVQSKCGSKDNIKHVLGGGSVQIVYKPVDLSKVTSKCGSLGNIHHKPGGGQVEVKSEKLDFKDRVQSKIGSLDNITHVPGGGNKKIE
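FP of Alexa 594-tau after heparin (20 uM) induction. Substrate: human K18 P301L, 15 uM unlabeled, 0.24 uM labeled. Buffer 100 mM sodium acetate pH 7. 6 hr, 37 C.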
HPGD block: blocks human HPGD enzyme activity; Potency, µM, for the others: at the highest dose activity change, negative = inhibition, actives largely listed as inhibitors; purified HPGD, NADH fluorescence kinetic, PGE2 substrate; P15428; hit rate 4.3% among 150,000; active = well fitted inhibition curve with a large enough effect, not every such curve was filed as active; inconclusive = small, poorly fitted or top-dose-only effect, or another doubt; inactive = no such curve, though single readings can be large or run the other way
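NADH formation kinetics: reaction with 30 uM PGE2 and 1 mM NAD+ (final), 20 nM enzyme, Tris-HCl pH 8 with Tween 20, after 15 min compound preincubation at room temperature. Fluorescence change, last versus first of five reads.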
Tau fluor cs: counter-screen for tau fibril formation inhibitors; tau K18 P301L Alexa594 fluorescence, heparin fibrillization; Potency, µM (highest dose often 57.7 µM), for the others: at the top dose activity change, negative = decrease; hit rate 0.93% among 280,000; AID 1463; also: nearly all actives have a fitted effect of over 55% in size
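Human K18 P301L tau (15 uM unlabeled plus 0.24 uM Alexa 594-labeled, final) in 100 mM sodium acetate pH 7 was mixed with compound and 20 uM heparin and incubated 6 hr at 37 C.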
NPSR antagonist: blocks cAMP signaling of the human neuropeptide S receptor; Q6W5P4; CHO-NPSR cells, cAMP TR-FRET, antagonist mode; Potency, µM (top dose mostly 38.3 µM), for the others: at the top dose activity change, negative = inhibition, hits mostly inhibitors; hit rate 1% among 220,000; also: nearly all actives have a fitted effect of over 50% in size
Tau fibril ThT: inhibitors of human tau fibril formation, thioflavin T binding; P10636; recombinant tau K18 P301L (four-repeat tau fragment), heparin-induced fibrillization, ThT fluorescence; Potency, µM (doses to about 57.4 µM), for inactives: at the top dose activity, negative = inhibition, usual class: inhibitors; AID 1460; hit rate 2.1% among 270,000; also: nearly all actives have a fitted effect of over 55% in size
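K18 P301L tau (15 uM + 0.24 uM Alexa 594-tagged), heparin 20 uM, NaOAc pH 7, 6 h 37 C; ThT 30 uM, 1 h RT, ex 450/em 510 nm.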
The depositor's hits bear a star; ? = inconclusive; nt = no result shown; [ ] = remark or other dose. Most compounds without a hit are left out; they make up all but 9.5% or so of the library. Unless noted, calls follow the shape of the dose curve; as a rule, active = well fitted curve in the direction sought with a large enough effect; inconclusive = small, poorly fitted or top-dose-only effect, or another doubt; inactive = no such curve, though single readings can be large; an effect the other way counts as inactive or inconclusive. Unless noted, % is scaled to controls: 0 for no effect and ±100 for the full control effect; potency is read from the fitted curve at half-maximal effect.

SMILES | ALDH1A1 block | Tau FP inhib | HPGD block | Tau fluor cs | NPSR antagonist | Tau fibril ThT
CN1/C(=C\C=C(C#N)C#N)C(C)(C)c2ccccc21 | 9% | -6% | nt | 15% | -8% | 8%
O=C(N/N=C/c1ccc(OC(=O)c2ccccc2)c([N+](=O)[O-])c1)c1ccc(O)cc1 | 7% | -12% | -12% | ? | -24% | 8.9µM*
COc1ccc(C(=O)Nc2nc3ccc(S(=O)(=O)N4CCCC4)cc3s2)cc1 | nt | -3% | nt | -8% | nt | -6%
CCCCn1nnnc1SCC(=O)Nc1ccc(N(C)C)cc1 | 25µM* | 11% | -8% | -20% | -19%[46.1 µM] | ?
CSc1nc2ccc(NC(=O)c3ccc(Cl)s3)cc2s1 | ? | ? | nt | -28% | 50% | 3%
Cc1ccccc1C(=O)N1CCC(N2CCN(Cc3ccc(F)cc3)C(=O)C2=O)CC1 | nt | -1% | nt | -6% | nt | -2%
CCOC(=O)c1c(NC(=O)CCc2ccc(CC)o2)sc(C)c1C | ? | -6% | ? | -8% | ? | ?
O=c1[nH]c(-c2ccc(Cl)cc2)cs1 | ? | -2% | nt | 3% | 17% | 4%
Cc1cc(NC(=O)CN2CC3CC(C2)c2cccc(=O)n2C3)nc2c1c(=O)oc1ccccc12 (centres undefined) | 28µM* | 5% | 0% | -6% | -7%[46.1 µM] | -18%
CCOc1ccc(S(=O)(=O)NCC(c2ccco2)S(=O)(=O)c2cccs2)cc1 (centres undefined) | nt | 2% | nt | -10% | nt | 0%
O=C(O)c1ccc(N/N=C/C(Br)=C/c2ccccc2)cc1 | nt | 7% | nt | ? | -12% | 14µM*
CC(=O)/C(=N/Nc1ccccc1)N1CCOCC1 | -4% | 1% | -20% | -5% | 18%[46.1 µM] | 1%
O=c1cnc2cnc(OCc3ccccc3)nc2n1Cc1ccc(F)cc1 | ? | nt | 32µM* | nt | nt | nt
c1cc(CSc2ncnc3nc[nH]c23)ccn1 | 6%[13.5 µM] | nt | -5% | nt | nt | nt
COc1ccc(CNCC(=O)Nc2ccccc2-n2cccc2)cc1 | 28µM* | 1% | nt | 6% | -9% | -1%
Cc1ccc(S(=O)(=O)Nc2ccc(-c3nc4cc(NS(=O)(=O)c5ccc(C)cc5)ccc4o3)cc2)cc1 | ? | 16µM* | ? | ? | 10µM* | 7%
c1cncc(-c2nnc(SCc3cccc4ccccc34)o2)c1 | -3% | 6% | 25µM* | -15% | -13%[46.1 µM] | -12%
CCCCCC(=O)Nc1nc(C)c(-c2csc(Nc3cc(OC)ccc3OC)n2)s1 | ? | 15% | ? | 11µM*[quencher] | ? | 16µM*
COc1cc(/C=N/c2oc(-c3ccccc3)cc2C#N)ccc1O | ? | 9% | ? | ? | ? | 16µM*
COc1ccccc1NC(=O)N1CCOc2ccccc21 | nt | 4% | nt | 13µM*[quencher] | nt | ?
Cc1ccc(C2=NN(C(=O)CCl)C(c3cccs3)C2)o1 (centres undefined) | 1.3µM* | -7% | nt | -13% | ? | ?
O=C(NCCN1C(=O)S/C(=C\c2ccc(OC(F)F)cc2)C1=O)c1cnccn1 | 5% | 7% | -4% | -13% | -4% | -18%
Cc1cccc(N2C(=O)CC(c3ccc(F)cc3)C3=C2COC3=O)c1 (centres undefined) | 6% | 2% | nt | -5% | -6% | -2%
COC1=C(Nc2ccc(OC)cc2)C(=O)c2ccccc2C1=O | ? | ? | 16µM* | ? | -30% | 11µM*
CNC(=O)c1[nH]cnc1C(=O)Nc1cccc(OC)c1 | 28µM* | -7% | -13% | -1% | 9%[46.1 µM] | -3%
SMILES | ALDH1A1 block | Tau FP inhib | HPGD block | Tau fluor cs | NPSR antagonist | Tau fibril ThT
COc1cc2c(cc1OC)C(c1cccnc1)CC(=O)N2 (centres undefined) | 8% | 3% | -5% | -2% | 29% | -2%
c1ccc(B2OC[C@@H]3OB(c4ccccc4)O[C@H]([C@@H]4COB(c5ccccc5)O4)[C@@H]3O2)cc1 | 8%[13.5 µM] | nt | -4% | nt | nt | nt
O=C1CC[C@@H](CN(Cc2ccccn2)Cc2nc(Cc3cccc(C(F)(F)F)c3)no2)N1 | -2% | -4% | nt | -20% | 6% | -15%
COc1cc(OC)nc(Oc2ccccc2C(=O)Oc2cccc(C)c2)n1 | 7% | -6% | -6% | -10% | -25%[46.1 µM] | -5%
COc1cc(NC(=O)CN2CCN(CC(=O)Nc3ccc(F)cc3)CC2)cc(OC)c1 | nt | -2% | nt | -2% | nt | 4%
Cc1cccc(NC(=O)c2nc[nH]c2C(=O)N[C@@H](CC(C)C)C(=O)OCc2ccccc2)c1 | nt | 25µM* | nt | ? | ? | 9%
CCOC(=O)c1c(/N=C/c2ccc(O)cc2O)sc2c1CCC2 | ? | -10% | -23% | ? | 18% | ?
O=c1cc(O)c2sc(Nc3ccc(F)cc3)nc2[nH]1 | ? | ? | -23% | ? | 9% | 28µM*
CCN(CC)c1ccc(NC(=O)c2cccn2-c2nnc(N3CCCCC3)s2)c(C)c1 | nt | -3% | nt | -29% | nt | ?
CC1(C)CC(=O)C(CC2CCCCC2=O)C(=O)C1 (centres undefined) | nt | 1% | nt | 10% | -18% | 8%
Cc1ccc(S(=O)(=O)CCSc2nc(C)cc(C(F)(F)F)c2C#N)cc1 | 0.35µM* | -4% | -27% | -21% | -22% | -16%
Cc1ccc(-n2nnnc2SCC(=O)N2CCCCC2)cc1 | -1% | -2% | -4% | -12% | -9%[46.1 µM] | -7%
CCOC(=O)c1c(NC(=O)c2nn(C)cc2[N+](=O)[O-])sc(C)c1C | 11% | -6% | nt | 3% | -5% | -2%
CSCCC(NC(=O)c1cccc([N+](=O)[O-])c1)C(=O)O (centres undefined) | 3% | 2% | -7% | -3% | 22% | -5%
CCOc1ccc(N2CC(NC(=O)c3ccco3)CC2=O)cc1 (centres undefined) | nt | -4% | nt | -4% | nt | -6%
CC(C)(C)NC(=O)CSc1ncnc2c1nnn2Cc1ccccc1Cl | ? | 0% | 32µM* | -9% | ? | ?
CCN(c1ccccc1)S(=O)(=O)c1ccc(Cl)c(C(=O)N(CC2CCCO2)C2CCS(=O)(=O)C2)c1 (centres undefined) | -14% | 4% | nt | -5% | -34% | 5%
S=c1nc(SCc2ccccc2)[nH]c2ccccc12 | -4% | ? | nt | -26% | 10µM* | ?
COC(=O)c1ccc(-c2ccc(C(c3c(C)[nH][nH]c3=O)c3c(C)[nH][nH]c3=O)o2)cc1 | 3.5µM* | ? | nt | -26% | 9% | 5µM*
CC(=O)Oc1oc(-c2ccccc2)nc1C=Nc1ccccc1 | 18µM* | ? | 16µM* | -24% | 4%[46.1 µM] | ?
O=C(Nc1ccc(F)cc1)Nc1ccccc1F | 14% | 2% | nt | -10% | 5% | -5%
CC(C)NC[C@@H](O)c1ccc(O)c2ncccc12 | -6%[13.5 µM] | nt | -1% | nt | nt | nt
